Reference: PubChem BioAssay
Inconclusive results are not listed. Activity calls are given as the source filed them.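 Rule for the calls, unless noted: active = efflux inhibition above 0.42, the validation set average plus 4 SD; inconclusive = no clear call, values can overlap the other calls; inactive = the rest.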

Columns and labels:
[1] = rapamycin-like changes in RPL19A-GFP expression – cell-based, S. cerevisiae, multiplex flow cytometry, primary screen (AID 1862; in the data active = percent of DMSO control GFP below about 86%;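 note: lower values mimic rapamycin by blocking the RPL19A rise seen in DMSO cells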); conditions: S. cerevisiae RPL19A-GFP strain, flow cytometry fluorescence, 3 h; at 10 µM; stronger effect = lower value
[2] = TOR pathway GLN3 branch reporter MEP2-GFP changes – S. cerevisiae, multiplex flow cytometry, primary screen (AID 1867;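 active = GFP response, as percent of the DMSO control, above the screen-wide mean plus 3 SD, about 139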;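 note: median GFP channel fluorescence of barcode-gated MEP2-GFP cells measured by flow cytometry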); conditions: S. cerevisiae MEP2-GFP strain, 3 h, at 10 µM, stronger effect = higher value, 100% means same as DMSO wells
[3] = TOR pathway RTG branch CIT2 reporter changes – S. cerevisiae, GFP fusion, multiplex flow cytometry, primary screen (AID 1870;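 active = percent response above a set limit, the screen-wide mean plus 3 SD, cut at about 130% in these data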;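 note: barcoded CIT2-GFP strain pooled with four other GFP strains with rapamycin as positive control; median GFP fluorescence per well over plate mean of DMSO wells so 100% = DMSO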); conditions: S. cerevisiae CIT2-GFP expression, 3 h, at 10 µM, stronger effect = higher value
[4] = TOR pathway LAP4-GFP level changes – S. cerevisiae, multiplex flow cytometry, primary screen (AID 1873;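 active = GFP signal, as percent of the solvent control, above the screen mean plus 3 SD, about 149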); conditions: S. cerevisiae LAP4-GFP expression, 3 h, at 10 µM, stronger effect = higher value
[5] = yeast AGP1-GFP level changes, GLN3 branch – cell-based, multiplex flow cytometry, S. cerevisiae, primary screen (AID 1887;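 active = GFP signal above the screen-wide mean plus 3 SD, that is over about 124.5% of the solvent control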;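 note: AGP1-GFP fusion strain of S. cerevisiae within a five-strain barcoded multiplex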); conditions: 3 h, at 10 µM, stronger effect = higher value
[6] = reduced mouse 2C T cell binding to pMHC/ICAM-1 vesicles – MLPCN validation set, flow cytometry, LFA-1/ICAM-1 modulator project, pilot screen (AID 2523;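 active = response below a set limit, under 55% cells CD8-positive and vesicle-bound, and CD8 cells' 90th-percentile brightness under 279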;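 for vesicle binding response: mean PE anti-B7-1 fluorescence of CD8+ cells relative to row control; 100% = QL9-loaded vesicles with DMSO vehicle in the same plate row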); conditions: 2C mouse CD8+ T cells, at 7 µM, stronger effect = lower value; double positive events: measured here: CD8+/vesicle+ event percentage
[7] = target: Integrin beta-1 (Homo sapiens) + Integrin alpha-4 (Homo sapiens) (UniProt P13612+P05556); assay: alpha4beta1 integrin LIBS antibody binding reduction – U937 cells, HUTS-21 mAb, flow cytometry, validation set, VLA-4 allosteric modulator project, pilot screen (AID 2674;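 active = inhibition above 50%, about 3 SD of the validation set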;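 note: antibody binding induced by the VLA-4 ligand LDV present at three times its Kd; 0% = LDV ligand with antibody and no compound and 100% = antibody without LDV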); conditions: HUTS-21 LIBS mAb binding, at 6.7 µM, stronger effect = higher value, binding induced by LDV ligand
Sequence of Integrin beta-1 (Homo sapiens) + Integrin alpha-4 (Homo sapiens) (P05556 whole entry, looked up): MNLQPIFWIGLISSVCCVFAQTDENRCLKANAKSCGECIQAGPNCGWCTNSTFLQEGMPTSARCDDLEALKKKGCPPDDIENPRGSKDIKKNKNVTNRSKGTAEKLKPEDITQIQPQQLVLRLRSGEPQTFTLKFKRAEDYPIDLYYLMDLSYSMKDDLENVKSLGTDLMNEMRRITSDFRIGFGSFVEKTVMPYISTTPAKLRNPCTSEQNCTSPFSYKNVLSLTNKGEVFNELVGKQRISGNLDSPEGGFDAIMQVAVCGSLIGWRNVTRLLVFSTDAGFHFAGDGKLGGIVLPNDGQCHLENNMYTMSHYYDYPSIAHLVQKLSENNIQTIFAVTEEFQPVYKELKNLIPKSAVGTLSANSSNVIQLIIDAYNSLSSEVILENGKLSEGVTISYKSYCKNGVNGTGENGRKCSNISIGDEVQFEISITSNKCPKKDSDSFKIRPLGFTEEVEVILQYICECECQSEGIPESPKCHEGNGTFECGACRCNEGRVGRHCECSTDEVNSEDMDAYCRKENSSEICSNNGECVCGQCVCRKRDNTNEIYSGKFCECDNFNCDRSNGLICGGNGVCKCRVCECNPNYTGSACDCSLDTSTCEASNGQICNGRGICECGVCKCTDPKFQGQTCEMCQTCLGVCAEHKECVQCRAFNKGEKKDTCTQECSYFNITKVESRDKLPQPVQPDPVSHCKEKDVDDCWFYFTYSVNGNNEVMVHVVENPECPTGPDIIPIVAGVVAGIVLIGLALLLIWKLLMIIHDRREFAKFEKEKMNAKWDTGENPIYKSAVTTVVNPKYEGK
Sequence of Integrin beta-1 (Homo sapiens) + Integrin alpha-4 (Homo sapiens) (P13612 whole entry, looked up): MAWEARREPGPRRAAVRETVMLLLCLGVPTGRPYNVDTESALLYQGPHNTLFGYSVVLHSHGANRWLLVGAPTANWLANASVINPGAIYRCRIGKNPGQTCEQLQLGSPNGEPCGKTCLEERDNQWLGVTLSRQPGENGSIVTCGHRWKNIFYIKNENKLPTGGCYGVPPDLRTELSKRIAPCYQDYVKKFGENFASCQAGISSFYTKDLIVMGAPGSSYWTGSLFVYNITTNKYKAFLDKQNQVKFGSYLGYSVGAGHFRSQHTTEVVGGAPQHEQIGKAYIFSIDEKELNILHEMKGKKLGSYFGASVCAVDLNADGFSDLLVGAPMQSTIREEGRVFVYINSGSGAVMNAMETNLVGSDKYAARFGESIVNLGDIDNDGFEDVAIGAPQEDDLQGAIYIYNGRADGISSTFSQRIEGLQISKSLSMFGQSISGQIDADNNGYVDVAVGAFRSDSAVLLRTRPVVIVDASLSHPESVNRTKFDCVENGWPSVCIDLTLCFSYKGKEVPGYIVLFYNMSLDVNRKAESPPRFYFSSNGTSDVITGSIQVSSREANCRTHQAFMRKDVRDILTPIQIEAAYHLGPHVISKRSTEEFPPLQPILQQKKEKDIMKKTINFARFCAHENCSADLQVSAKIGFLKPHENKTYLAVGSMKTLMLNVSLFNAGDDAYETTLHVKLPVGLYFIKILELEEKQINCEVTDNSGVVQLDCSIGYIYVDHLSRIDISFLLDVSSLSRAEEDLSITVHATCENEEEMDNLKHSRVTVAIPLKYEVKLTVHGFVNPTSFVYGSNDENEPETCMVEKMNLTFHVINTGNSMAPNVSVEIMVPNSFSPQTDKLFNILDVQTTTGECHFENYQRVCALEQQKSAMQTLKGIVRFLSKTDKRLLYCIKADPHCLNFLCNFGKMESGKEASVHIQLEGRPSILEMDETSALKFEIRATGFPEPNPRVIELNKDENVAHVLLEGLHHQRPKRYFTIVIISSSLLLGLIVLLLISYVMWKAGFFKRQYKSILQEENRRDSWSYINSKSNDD

[8] = calorie-restriction mimetic ROS inhibitors, yeast – validation compound set, pilot screen (AID 2706;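 active = superoxide response below 65% of plate, a cut near 3 SD across the whole screen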;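 note: yeast exposed to compound for one week at 30 degrees C before staining; 100% = mean of all compound wells on the same plate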); conditions: S. cerevisiae aging, superoxide DHE fluorescence; at 10 µM; stronger effect = lower value
[9] = target: Beta-adrenergic receptor kinase 1 (Homo sapiens) (UniProt P25098); assay: GRK2 binders displacing RNA aptamer, biochemical, validation, human GRK2, bead flow cytometry (AID 488806;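 active = aptamer binding inhibition above 30%, about 3 SD of noise from non-fluorescent compounds; inactive = inhibition at or below 30%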); conditions: bead-bound GRK2, FAM-aptamer displacement, at 10 µM, stronger effect = higher value
Sequence of Beta-adrenergic receptor kinase 1 (Homo sapiens) (P25098 whole entry, looked up): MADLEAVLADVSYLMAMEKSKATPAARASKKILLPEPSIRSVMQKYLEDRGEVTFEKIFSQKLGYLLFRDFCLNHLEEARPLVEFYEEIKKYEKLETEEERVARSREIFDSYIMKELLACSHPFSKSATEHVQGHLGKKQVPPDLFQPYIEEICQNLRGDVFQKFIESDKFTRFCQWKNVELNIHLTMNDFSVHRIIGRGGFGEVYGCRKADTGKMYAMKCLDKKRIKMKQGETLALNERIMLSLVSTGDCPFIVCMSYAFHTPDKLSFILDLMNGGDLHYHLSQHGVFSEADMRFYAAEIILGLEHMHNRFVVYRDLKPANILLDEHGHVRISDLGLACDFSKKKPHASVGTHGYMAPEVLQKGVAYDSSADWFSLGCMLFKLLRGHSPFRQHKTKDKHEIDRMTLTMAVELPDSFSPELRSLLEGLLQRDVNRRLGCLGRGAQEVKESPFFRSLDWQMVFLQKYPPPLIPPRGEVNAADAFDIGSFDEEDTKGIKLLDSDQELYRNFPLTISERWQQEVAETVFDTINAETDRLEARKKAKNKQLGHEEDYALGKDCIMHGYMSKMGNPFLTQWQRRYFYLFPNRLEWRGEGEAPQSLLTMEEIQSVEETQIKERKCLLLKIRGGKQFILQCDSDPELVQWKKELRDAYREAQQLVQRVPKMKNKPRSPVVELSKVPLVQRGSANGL

[10] = target: Beta-2 adrenergic receptor (Homo sapiens) (UniProt P07550); assay: agonist-induced loss of surface beta2AR – cell-based, FAP fluorogen, flow cytometry, validation set, pilot screen (AID 504459;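 active = percent response above 42, roughly 3 SD of non-fluorescent test compounds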;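 note: agonist-driven loss of surface beta2AR via internalization measured by FAP dye flow cytometry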); conditions: Am2.2-beta2AR cells, at 10 µM, stronger effect = higher value
Sequence of Beta-2 adrenergic receptor (Homo sapiens) (P07550 whole entry, looked up): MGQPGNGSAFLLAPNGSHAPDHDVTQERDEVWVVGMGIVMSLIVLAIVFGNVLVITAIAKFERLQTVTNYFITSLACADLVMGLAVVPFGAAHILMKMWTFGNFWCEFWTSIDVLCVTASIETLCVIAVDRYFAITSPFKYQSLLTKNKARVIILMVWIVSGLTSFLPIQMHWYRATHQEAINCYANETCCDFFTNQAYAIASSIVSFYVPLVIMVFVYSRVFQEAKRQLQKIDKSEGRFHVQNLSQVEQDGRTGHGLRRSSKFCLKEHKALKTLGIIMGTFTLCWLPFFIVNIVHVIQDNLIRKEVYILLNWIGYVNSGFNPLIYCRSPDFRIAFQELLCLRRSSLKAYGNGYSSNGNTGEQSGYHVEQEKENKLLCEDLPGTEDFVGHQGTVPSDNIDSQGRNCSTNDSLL

[11] = target: AP-2 complex subunit beta (Homo sapiens) (UniProt P63010); assay: beta-arrestin/AP2 interaction blockers – biochemical, validation set, GST-AP2 beads, flow cytometry, pilot screen (AID 504541;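 active = inhibition above 54%, about 3 SD of non-fluorescent compounds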;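 note: AP2 carries R879A mutation and is captured from E. coli lysate; bead-bound FITC arrestin peptide fluorescence measuring arrestin peptide binding to AP2; 0% = DMSO wells and 100% = excess unlabeled arrestin peptide control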); conditions: FITC arrestin peptide, at 10 µM, stronger effect = higher value, AP2 beta2 appendage fragment, R879A mutant
Sequence of AP-2 complex subunit beta (Homo sapiens) (P63010 whole entry, looked up, the tested form may be a part, one chain of several): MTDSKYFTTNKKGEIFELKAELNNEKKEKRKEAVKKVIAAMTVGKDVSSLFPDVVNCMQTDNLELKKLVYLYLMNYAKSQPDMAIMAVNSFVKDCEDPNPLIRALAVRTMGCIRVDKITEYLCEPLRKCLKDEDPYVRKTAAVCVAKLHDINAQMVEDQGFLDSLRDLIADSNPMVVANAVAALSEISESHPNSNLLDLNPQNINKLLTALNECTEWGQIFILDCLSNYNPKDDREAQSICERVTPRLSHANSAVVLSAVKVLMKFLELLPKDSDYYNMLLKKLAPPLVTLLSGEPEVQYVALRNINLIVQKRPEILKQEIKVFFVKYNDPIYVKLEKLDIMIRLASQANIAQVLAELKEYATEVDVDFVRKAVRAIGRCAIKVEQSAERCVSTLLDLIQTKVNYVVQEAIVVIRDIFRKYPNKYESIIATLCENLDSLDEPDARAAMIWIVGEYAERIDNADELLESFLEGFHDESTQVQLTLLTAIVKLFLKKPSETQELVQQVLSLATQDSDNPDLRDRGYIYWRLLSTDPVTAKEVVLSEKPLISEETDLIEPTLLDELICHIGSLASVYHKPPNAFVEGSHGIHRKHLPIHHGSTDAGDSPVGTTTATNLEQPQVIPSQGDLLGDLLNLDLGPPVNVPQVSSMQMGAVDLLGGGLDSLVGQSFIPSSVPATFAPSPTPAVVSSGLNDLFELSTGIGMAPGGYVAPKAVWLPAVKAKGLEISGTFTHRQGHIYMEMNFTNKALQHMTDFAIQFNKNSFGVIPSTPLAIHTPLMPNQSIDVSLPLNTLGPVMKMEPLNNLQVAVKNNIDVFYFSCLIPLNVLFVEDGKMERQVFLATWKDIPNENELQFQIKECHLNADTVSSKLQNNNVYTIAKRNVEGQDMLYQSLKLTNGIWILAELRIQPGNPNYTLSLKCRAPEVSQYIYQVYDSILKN

[12] = cytosolic pH regulators acting via V-ATPase – S. cerevisiae, pHLuorin, HTS validation (AID 504600; in the data active = response above about 15%;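 note: plate controls were DMSO for no effect and reference compound for full effect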); conditions: V-ATPase proton transport, at 10 µM, stronger effect = higher value
[13] = test system: anti-desmoglein-3 scFv antibody binding to human DSG3; assay: blockers of pathogenic pemphigus antibody–desmoglein-3 binding – biochemical, validation compound set, bead-based, flow cytometry, pilot screen (AID 588368;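 active = binding below the plate cutoff, the plate median minus 3 SD, with a reading above zero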;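 note: signal is the median channel fluorescence of bead-bound GFP antibody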); conditions: Protein G beads, DSG3-Fc, scFv-GFP binding, at 10 µM, stronger effect = lower value
[14] = Nile Red efflux blockade in pump-expressing yeast – validation compound set, multiplex, phenotypic, pilot screen (AID 588506);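 note: Nile Red retained in cells so higher fluorescence means more efflux inhibition; 0 = negative control wells and 1 = enniatin B 25 µM full block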; conditions: S. cerevisiae pump-expressing triplex, Nile Red efflux flow cytometry; at 10 µM; stronger effect = higher value; the pumps come from Candida albicans
[15] = target: ATP-binding cassette sub-family B member 6 (Homo sapiens) (UniProt Q9NP58); assay: blockers of ABCB6-driven porphyrin uptake – K562-ABCB6 cells, flow cytometry, validation set, pilot screen (AID 588550;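 active = inhibition above the screen-wide mean plus 3 SD, about 51%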;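 note: 0% = DMSO wells and 100% = benzethonium chloride 70 µM positive control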); conditions: K562-ABCB6 porphyrin accumulation, 1 h, at 10 µM, stronger effect = higher value
Sequence of ATP-binding cassette sub-family B member 6 (Homo sapiens) (Q9NP58 whole entry, looked up): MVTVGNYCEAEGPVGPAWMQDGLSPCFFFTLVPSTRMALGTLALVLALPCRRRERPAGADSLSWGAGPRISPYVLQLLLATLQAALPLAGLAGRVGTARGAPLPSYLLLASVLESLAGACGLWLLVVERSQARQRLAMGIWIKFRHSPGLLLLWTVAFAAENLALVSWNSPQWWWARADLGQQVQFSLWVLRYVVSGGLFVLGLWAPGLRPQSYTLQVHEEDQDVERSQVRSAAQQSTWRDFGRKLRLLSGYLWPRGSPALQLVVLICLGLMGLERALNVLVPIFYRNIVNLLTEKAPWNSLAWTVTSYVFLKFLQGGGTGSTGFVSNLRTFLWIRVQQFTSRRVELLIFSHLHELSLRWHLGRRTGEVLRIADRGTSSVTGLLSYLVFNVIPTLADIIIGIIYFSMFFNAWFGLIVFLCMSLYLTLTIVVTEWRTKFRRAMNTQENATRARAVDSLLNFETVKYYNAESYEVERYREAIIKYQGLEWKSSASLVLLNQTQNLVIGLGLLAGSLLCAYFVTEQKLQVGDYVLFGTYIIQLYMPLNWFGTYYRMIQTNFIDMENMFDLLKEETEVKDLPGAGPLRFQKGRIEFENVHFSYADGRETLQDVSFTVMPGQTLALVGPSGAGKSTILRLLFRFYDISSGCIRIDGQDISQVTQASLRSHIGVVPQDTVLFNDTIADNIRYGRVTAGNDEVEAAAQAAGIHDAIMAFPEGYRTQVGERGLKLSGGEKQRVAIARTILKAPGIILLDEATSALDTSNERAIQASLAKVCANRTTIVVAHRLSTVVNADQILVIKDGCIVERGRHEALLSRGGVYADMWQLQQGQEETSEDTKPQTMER

[16] = AML differentiation inducers, ER-HoxA9 marrow cells – cell-based, GFP/MAC1 double positive, flow cytometry, validation set, primary screen (AID 588685;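 active = differentiation response of at least 50%, scaled between solvent and reference control, from cells with both markers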;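 note: compound exposure lasts four days before antibody staining and flow analysis; 0% = DMSO wells and 100% = 5 µM fulvestrant positive control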); conditions: stronger effect = higher value, normalized: vehicle 0, fulvestrant 100

Structure (SMILES) | percent of DMSO control GFP [1] | GFP response vs DMSO [2] | percent response of DMSO control [3] | GFP response vs DMSO [4] | GFP response, % of DMSO [5] | double positive events [6] [%] | vesicle binding response [6] | inhibition [7] | superoxide response (% of plate) [8] | aptamer binding inhibition [9] | response [10] | inhibition [11] | response [12] | binding (% of control) [13] | efflux inhibition (fraction of control) [14] | inhibition [15] | differentiation response [16]
c1ccc(SSc2ccccc2)cc1 | 105% (inactive) | 108% (inactive) | 118% (inactive) | 96.6% (inactive) | 103% (inactive) | 62.9 | 301% (inactive) | -0.45% (inactive) | 93.6% (inactive) | 2% (inactive) | 1.12% (inactive) | -24.5% (inactive) | 3.24% (inactive) | 93.5% (inactive) | -0.04 (inactive) | -6% (inactive) | -2.69% (inactive)
O=C(NC1CC1)C1CCN(C2CCN(C(=O)Cc3ccc(F)cc3)CC2)CC1 | 94.6% (inactive) | 136% (inactive) | 111% (inactive) | 84.7% (inactive) | 90.5% (inactive) | 38 | 48% (active) | -3.24% (inactive) | 106% (inactive) | -7% (inactive) | -2.98% (inactive) | 44.4% (inactive) | -9.52% (inactive) | 98.3% (inactive) | 0.27 (inactive) | 8% (inactive) | 6.55% (inactive)
CC1(C)O[C@@H]2C[C@H]3[C@@H]4C[C@H](F)C5=CC(=O)C=C[C@]5(C)[C@@]4(F)[C@@H](O)C[C@]3(C)[C@]2(C(=O)CO)O1 | 102% (inactive) | 102% (inactive) | 105% (inactive) | 102% (inactive) | 111% (inactive) | 57.8 | 113% (inactive) | -5.11% (inactive) | 103% (inactive) | 1% (inactive) | 6.68% (inactive) | -10.8% (inactive) | 0.85% (inactive) | 104% (inactive) | -0.025 (inactive) | 19% (inactive) | -8.96% (inactive)
NC(N)=N/N=C/c1cccc(Cl)c1Cl | 104% (inactive) | 96.3% (inactive) | 98.6% (inactive) | 103% (inactive) | 98.8% (inactive) | 66.1 | 157% (inactive) | 9.13% (inactive) | 97.9% (inactive) | -3% (inactive) | 22.4% (inactive) | 14.4% (inactive) | -0.64% (inactive) | 102% (inactive) | -0.24 (inactive) | 4% (inactive) | -18.4% (inactive)
CCC(C(=O)OCCN(CC)CC)c1ccccc1 (stereo not drawn) | 101% (inactive) | 101% (inactive) | 98.2% (inactive) | 85.9% (inactive) | 99.1% (inactive) | 57.2 | 33.7% (inactive) | 2.55% (inactive) | 97.2% (inactive) | 5% (inactive) | 8.98% (inactive) | 19.7% (inactive) | -2.47% (inactive) | 98.8% (inactive) | 0.26 (inactive) | 6% (inactive) | 14.9% (inactive)
CCN(CCCCOC(=O)c1ccc(OC)c(OC)c1)C(C)Cc1ccc(OC)cc1 (stereo not drawn) | 102% (inactive) | 99.6% (inactive) | 102% (inactive) | 104% (inactive) | 117% (inactive) | 62.7 | 194% (inactive) | 22.7% (inactive) | 103% (inactive) | 4% (inactive) | -26.8% (inactive) | 3.32% (inactive) | 0.12% (inactive) | 103% (inactive) | -0.09 (inactive) | 6% (inactive) | -5.97% (inactive)
CC(=O)c1c(C)c(C)c2n1CCn1c(C)ccc1-2 | 105% (inactive) | 107% (inactive) | 93.1% (inactive) | 121% (inactive) | 107% (inactive) | 60.2 | 141% (inactive) | -36.9% (inactive) | 99.4% (inactive) | 0% (inactive) | -22.4% (inactive) | 6.32% (inactive) | -6.83% (inactive) | 116% (inactive) | -0.09 (inactive) | -18% (inactive) | -5.97% (inactive)
O=C1c2cccc3cccc(c23)C(=O)N1c1ccccn1 | 107% (inactive) | 101% (inactive) | 109% (inactive) | 97.3% (inactive) | 107% (inactive) | 58.2 | 79.7% (inactive) | 9.92% (inactive) | 107% (inactive) | 4% (inactive) | -9.79% (inactive) | 1.31% (inactive) | 3% (inactive) | 95.3% (inactive) | -0.07 (inactive) | -11% (inactive) | -1.71% (inactive)
C/C(=N\NC(=O)c1ccccc1[N+](=O)[O-])c1ccc(Br)s1 | 98.4% (inactive) | 107% (inactive) | 107% (inactive) | 100% (inactive) | 101% (inactive) | 57.5 | 94.2% (inactive) | 0.25% (inactive) | 97.9% (inactive) | 2% (inactive) | -0.6% (inactive) | 7.49% (inactive) | -4.2% (inactive) | 95.7% (inactive) | -0.235 (inactive) | -10% (inactive) | -4.57% (inactive)
